Positions count from the first letter of the chain named.
B1: GTACCTCG (ssRNA)
RNA 1: GAGUUCUACAGUCCGACGAUCCCAACGUACCUCGCACCUGGAAUUCUCGGGUGCCAA
RNA 2: UGGAGUGUGACAAUGGUGUUUG
DNA 1: GATCGTCGGACTGTAGAACTC
DNA 2: TTGGCACCCGAGAATTCCA
modifications: constant regions annealed to DNA blockers; guide miR-122 5' phosphate
B2: GCGCTTCG (ssRNA)
RNA 1: B1 RNA 1 with U28C, A29G, C31U
RNA 2: UGGAGUGUGACAAUGGUGUUUG
DNA 1: GATCGTCGGACTGTAGAACTC
DNA 2: TTGGCACCCGAGAATTCCA
modifications: constant regions annealed to DNA blockers; guide miR-122 5' phosphate
B3: GCATTCCG (ssRNA)
RNA 1: B1 RNA 1 with U28C, C30U, C31U, U32C
RNA 2: UGGAGUGUGACAAUGGUGUUUG
DNA 1: GATCGTCGGACTGTAGAACTC
DNA 2: TTGGCACCCGAGAATTCCA
modifications: constant regions annealed to DNA blockers; guide miR-122 5' phosphate
B4: GCGTCTTG (ssRNA)
RNA 1: B1 RNA 1 with U28C, A29G, C30U, C33U
RNA 2: UGGAGUGUGACAAUGGUGUUUG
DNA 1: GATCGTCGGACTGTAGAACTC
DNA 2: TTGGCACCCGAGAATTCCA
modifications: constant regions annealed to DNA blockers; guide miR-122 5' phosphate
B5: ACACTTCG (ssRNA)
RNA 1: B1 RNA 1 with G27A, U28C, C31U
RNA 2: UGGAGUGUGACAAUGGUGUUUG
DNA 1: GATCGTCGGACTGTAGAACTC
DNA 2: TTGGCACCCGAGAATTCCA
modifications: constant regions annealed to DNA blockers; guide miR-122 5' phosphate
B6: ACGCTTTA (ssRNA)
RNA 1: B1 RNA 1 with G27A, U28C, A29G, C31U, C33U, G34A
RNA 2: UGGAGUGUGACAAUGGUGUUUG
DNA 1: GATCGTCGGACTGTAGAACTC
DNA 2: TTGGCACCCGAGAATTCCA
modifications: constant regions annealed to DNA blockers; guide miR-122 5' phosphate
B7: GCACTTCG (ssRNA)
RNA 1: B1 RNA 1 with U28C, C31U
RNA 2: UGGAGUGUGACAAUGGUGUUUG
DNA 1: GATCGTCGGACTGTAGAACTC
DNA 2: TTGGCACCCGAGAATTCCA
modifications: constant regions annealed to DNA blockers; guide miR-122 5' phosphate
B8: ATGCCCTG (ssRNA)
RNA 1: B1 RNA 1 with G27A, A29G, U32C, C33U
RNA 2: UGGAGUGUGACAAUGGUGUUUG
DNA 1: GATCGTCGGACTGTAGAACTC
DNA 2: TTGGCACCCGAGAATTCCA
modifications: constant regions annealed to DNA blockers; guide miR-122 5' phosphate
B9: ACGCCCCG (ssRNA)
RNA 1: B1 RNA 1 with G27A, U28C, A29G, U32C
RNA 2: UGGAGUGUGACAAUGGUGUUUG
DNA 1: GATCGTCGGACTGTAGAACTC
DNA 2: TTGGCACCCGAGAATTCCA
modifications: constant regions annealed to DNA blockers; guide miR-122 5' phosphate
B10: ATGTCTTG (ssRNA)
RNA 1: B1 RNA 1 with G27A, A29G, C30U, C33U
RNA 2: UGGAGUGUGACAAUGGUGUUUG
DNA 1: GATCGTCGGACTGTAGAACTC
DNA 2: TTGGCACCCGAGAATTCCA
modifications: constant regions annealed to DNA blockers; guide miR-122 5' phosphate
B11: GTGCCCTG (ssRNA)
RNA 1: B1 RNA 1 with A29G, U32C, C33U
RNA 2: UGGAGUGUGACAAUGGUGUUUG
DNA 1: GATCGTCGGACTGTAGAACTC
DNA 2: TTGGCACCCGAGAATTCCA
modifications: constant regions annealed to DNA blockers; guide miR-122 5' phosphate
B12: GTGTTCTG (ssRNA)
RNA 1: B1 RNA 1 with A29G, C30U, C31U, U32C, C33U
RNA 2: UGGAGUGUGACAAUGGUGUUUG
DNA 1: GATCGTCGGACTGTAGAACTC
DNA 2: TTGGCACCCGAGAATTCCA
modifications: constant regions annealed to DNA blockers; guide miR-122 5' phosphate
B13: ATATCCTG (ssRNA)
RNA 1: B1 RNA 1 with G27A, C30U, U32C, C33U
RNA 2: UGGAGUGUGACAAUGGUGUUUG
DNA 1: GATCGTCGGACTGTAGAACTC
DNA 2: TTGGCACCCGAGAATTCCA
modifications: constant regions annealed to DNA blockers; guide miR-122 5' phosphate
B14: GCGTTTTG (ssRNA)
RNA 1: B1 RNA 1 with U28C, A29G, C30U, C31U, C33U
RNA 2: UGGAGUGUGACAAUGGUGUUUG
DNA 1: GATCGTCGGACTGTAGAACTC
DNA 2: TTGGCACCCGAGAATTCCA
modifications: constant regions annealed to DNA blockers; guide miR-122 5' phosphate
B15: GTATCCTG (ssRNA)
RNA 1: B1 RNA 1 with C30U, U32C, C33U
RNA 2: UGGAGUGUGACAAUGGUGUUUG
DNA 1: GATCGTCGGACTGTAGAACTC
DNA 2: TTGGCACCCGAGAATTCCA
modifications: constant regions annealed to DNA blockers; guide miR-122 5' phosphate
B16: ATATTTTG (ssRNA)
RNA 1: B1 RNA 1 with G27A, C30U, C31U, C33U
RNA 2: UGGAGUGUGACAAUGGUGUUUG
DNA 1: GATCGTCGGACTGTAGAACTC
DNA 2: TTGGCACCCGAGAATTCCA
modifications: constant regions annealed to DNA blockers; guide miR-122 5' phosphate
B17: GCGTCTCG (ssRNA)
RNA 1: B1 RNA 1 with U28C, A29G, C30U
RNA 2: UGGAGUGUGACAAUGGUGUUUG
DNA 1: GATCGTCGGACTGTAGAACTC
DNA 2: TTGGCACCCGAGAATTCCA
modifications: constant regions annealed to DNA blockers; guide miR-122 5' phosphate
B18: ATATCCCG (ssRNA)
RNA 1: B1 RNA 1 with G27A, C30U, U32C
RNA 2: UGGAGUGUGACAAUGGUGUUUG
DNA 1: GATCGTCGGACTGTAGAACTC
DNA 2: TTGGCACCCGAGAATTCCA
modifications: constant regions annealed to DNA blockers; guide miR-122 5' phosphate
B19: GTGTTCCG (ssRNA)
RNA 1: B1 RNA 1 with A29G, C30U, C31U, U32C
RNA 2: UGGAGUGUGACAAUGGUGUUUG
DNA 1: GATCGTCGGACTGTAGAACTC
DNA 2: TTGGCACCCGAGAATTCCA
modifications: constant regions annealed to DNA blockers; guide miR-122 5' phosphate
B20: ATGTTCTA (ssRNA)
RNA 1: B1 RNA 1 with G27A, A29G, C30U, C31U, U32C, C33U, G34A
RNA 2: UGGAGUGUGACAAUGGUGUUUG
DNA 1: GATCGTCGGACTGTAGAACTC
DNA 2: TTGGCACCCGAGAATTCCA
modifications: constant regions annealed to DNA blockers; guide miR-122 5' phosphate
B21: ACATCTCG (ssRNA)
RNA 1: B1 RNA 1 with G27A, U28C, C30U
RNA 2: UGGAGUGUGACAAUGGUGUUUG
DNA 1: GATCGTCGGACTGTAGAACTC
DNA 2: TTGGCACCCGAGAATTCCA
modifications: constant regions annealed to DNA blockers; guide miR-122 5' phosphate
B22: GCGTTCTG (ssRNA)
RNA 1: B1 RNA 1 with U28C, A29G, C30U, C31U, U32C, C33U
RNA 2: UGGAGUGUGACAAUGGUGUUUG
DNA 1: GATCGTCGGACTGTAGAACTC
DNA 2: TTGGCACCCGAGAATTCCA
modifications: constant regions annealed to DNA blockers; guide miR-122 5' phosphate
B23: ACACCTCG (ssRNA)
RNA 1: B1 RNA 1 with G27A, U28C
RNA 2: UGGAGUGUGACAAUGGUGUUUG
DNA 1: GATCGTCGGACTGTAGAACTC
DNA 2: TTGGCACCCGAGAATTCCA
modifications: constant regions annealed to DNA blockers; guide miR-122 5' phosphate

Tests used:
Assay in all cases: RNA Bind-n-Seq (nitrocellulose filter binding and sequencing); miR-122 guide loaded in AGO2; 60 min incubation; 30 mM Tris pH 8.0, 100 mM potassium acetate, 2 mM magnesium acetate, 0.5 mM TCEP, 0.005% NP-40, 0.01 mg/ml yeast tRNA; 3 nM AGO2-miR-122, 100 nM RNA library; 60; high values mean tight binding
Details in all cases: protein: recombinant; tags: His6 (N-terminal, pFastBac HTA)
[1] = target: AGO2 L192P (Homo sapiens, UniProt Q9UKV8 1-859, L192P;S387D;S824A;S828D;S831D;S834A)
Sequence of AGO2 L192P (Q9UKV8 whole entry L192P/S387D/S824A/S828D/S831D/S834A): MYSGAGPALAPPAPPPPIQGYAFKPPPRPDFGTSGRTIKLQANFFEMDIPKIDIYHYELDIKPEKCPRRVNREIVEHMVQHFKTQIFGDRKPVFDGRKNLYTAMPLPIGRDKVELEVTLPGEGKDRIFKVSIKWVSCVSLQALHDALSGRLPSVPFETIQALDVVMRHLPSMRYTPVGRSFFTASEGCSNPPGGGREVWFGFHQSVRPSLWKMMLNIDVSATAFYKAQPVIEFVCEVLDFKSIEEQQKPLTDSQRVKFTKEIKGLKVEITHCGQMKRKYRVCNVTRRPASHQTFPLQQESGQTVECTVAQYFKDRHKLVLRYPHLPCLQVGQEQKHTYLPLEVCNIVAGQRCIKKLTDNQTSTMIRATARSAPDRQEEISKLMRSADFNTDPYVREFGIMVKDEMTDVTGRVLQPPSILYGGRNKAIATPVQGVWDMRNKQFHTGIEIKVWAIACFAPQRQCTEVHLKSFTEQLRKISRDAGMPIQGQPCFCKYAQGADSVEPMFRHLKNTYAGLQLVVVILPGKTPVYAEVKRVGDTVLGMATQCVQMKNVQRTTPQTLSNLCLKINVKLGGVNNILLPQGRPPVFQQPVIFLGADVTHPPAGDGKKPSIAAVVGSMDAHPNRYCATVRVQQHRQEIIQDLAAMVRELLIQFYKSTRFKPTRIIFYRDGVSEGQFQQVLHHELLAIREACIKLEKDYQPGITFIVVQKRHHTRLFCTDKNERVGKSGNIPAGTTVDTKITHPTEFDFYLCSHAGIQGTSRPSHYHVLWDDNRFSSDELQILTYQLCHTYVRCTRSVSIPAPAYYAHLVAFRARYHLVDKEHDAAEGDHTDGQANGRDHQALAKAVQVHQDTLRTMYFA
Summary of the method: (§1)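 Fold enrichment is each target's read fraction divided by its read fraction in the input library. Sf9 insect cells expressed His-tagged AGO2 from baculovirus; the protein was loaded with a synthetic guide RNA and purified by Ni-NTA and a biotinylated capture oligo. The bound RNA was extracted, reverse-transcribed, barcode-amplified and sequenced on Illumina.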

[2] = target: AGO2 A367P (Homo sapiens, UniProt Q9UKV8 1-859, A367P;S387D;S824A;S828D;S831D;S834A)
Sequence of AGO2 A367P (Q9UKV8 whole entry A367P/S387D/S824A/S828D/S831D/S834A): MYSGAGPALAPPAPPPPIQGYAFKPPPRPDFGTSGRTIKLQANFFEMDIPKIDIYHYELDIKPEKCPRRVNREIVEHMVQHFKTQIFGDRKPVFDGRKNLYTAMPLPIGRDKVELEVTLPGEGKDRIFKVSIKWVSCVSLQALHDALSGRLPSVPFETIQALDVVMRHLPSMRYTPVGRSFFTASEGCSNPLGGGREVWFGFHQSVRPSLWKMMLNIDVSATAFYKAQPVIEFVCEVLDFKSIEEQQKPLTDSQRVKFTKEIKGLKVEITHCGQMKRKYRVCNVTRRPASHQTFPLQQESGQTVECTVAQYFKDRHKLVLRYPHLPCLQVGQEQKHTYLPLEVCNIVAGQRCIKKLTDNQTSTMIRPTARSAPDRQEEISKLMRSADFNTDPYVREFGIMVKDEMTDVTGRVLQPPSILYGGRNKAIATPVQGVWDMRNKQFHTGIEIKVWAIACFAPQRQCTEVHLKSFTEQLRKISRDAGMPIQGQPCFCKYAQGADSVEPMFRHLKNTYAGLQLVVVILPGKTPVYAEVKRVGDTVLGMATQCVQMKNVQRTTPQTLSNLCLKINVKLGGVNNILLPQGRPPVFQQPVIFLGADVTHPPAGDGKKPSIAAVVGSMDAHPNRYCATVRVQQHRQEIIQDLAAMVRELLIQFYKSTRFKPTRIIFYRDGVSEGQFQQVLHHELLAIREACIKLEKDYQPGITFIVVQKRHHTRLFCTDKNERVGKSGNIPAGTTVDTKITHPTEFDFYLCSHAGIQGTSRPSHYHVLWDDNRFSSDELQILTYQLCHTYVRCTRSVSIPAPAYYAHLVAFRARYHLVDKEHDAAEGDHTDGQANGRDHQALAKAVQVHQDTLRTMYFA
Summary of the method: as §1

[3] = target: AGO2 T357M (Homo sapiens, UniProt Q9UKV8 1-859, T357M;S387D;S824A;S828D;S831D;S834A)
Sequence of AGO2 T357M (Q9UKV8 whole entry T357M/S387D/S824A/S828D/S831D/S834A): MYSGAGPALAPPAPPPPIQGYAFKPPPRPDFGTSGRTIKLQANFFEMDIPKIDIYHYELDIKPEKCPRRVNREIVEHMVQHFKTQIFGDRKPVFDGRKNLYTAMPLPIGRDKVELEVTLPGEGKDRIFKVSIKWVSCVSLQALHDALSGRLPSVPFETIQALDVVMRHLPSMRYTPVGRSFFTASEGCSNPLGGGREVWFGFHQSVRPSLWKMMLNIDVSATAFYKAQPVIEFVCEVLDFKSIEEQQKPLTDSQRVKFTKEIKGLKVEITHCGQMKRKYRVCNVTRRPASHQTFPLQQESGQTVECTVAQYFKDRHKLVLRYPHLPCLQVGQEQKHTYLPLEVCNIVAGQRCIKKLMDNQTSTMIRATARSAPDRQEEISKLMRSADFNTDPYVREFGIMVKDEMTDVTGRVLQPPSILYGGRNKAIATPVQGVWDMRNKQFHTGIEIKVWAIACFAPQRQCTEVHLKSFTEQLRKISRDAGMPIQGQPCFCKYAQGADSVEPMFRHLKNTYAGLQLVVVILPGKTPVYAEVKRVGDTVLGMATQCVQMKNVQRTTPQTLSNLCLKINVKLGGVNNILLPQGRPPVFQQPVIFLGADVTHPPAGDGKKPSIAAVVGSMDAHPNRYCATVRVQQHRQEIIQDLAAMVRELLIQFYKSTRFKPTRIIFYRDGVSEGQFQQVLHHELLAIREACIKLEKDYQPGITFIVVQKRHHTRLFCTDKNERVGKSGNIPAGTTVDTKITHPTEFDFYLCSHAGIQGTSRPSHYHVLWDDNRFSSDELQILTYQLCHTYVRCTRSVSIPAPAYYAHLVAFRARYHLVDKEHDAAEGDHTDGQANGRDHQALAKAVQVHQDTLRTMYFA
Summary of the method: as §1

[4] = target: AGO2 F182del (Homo sapiens, UniProt Q9UKV8 1-859, S387D;S824A;S828D;S831D;S834A;del182-182)
Sequence of AGO2 F182del (Q9UKV8 other isoform, or with tags, fused parts or gaps S387D;S824A;S828D;S831D;S834A;del182-182): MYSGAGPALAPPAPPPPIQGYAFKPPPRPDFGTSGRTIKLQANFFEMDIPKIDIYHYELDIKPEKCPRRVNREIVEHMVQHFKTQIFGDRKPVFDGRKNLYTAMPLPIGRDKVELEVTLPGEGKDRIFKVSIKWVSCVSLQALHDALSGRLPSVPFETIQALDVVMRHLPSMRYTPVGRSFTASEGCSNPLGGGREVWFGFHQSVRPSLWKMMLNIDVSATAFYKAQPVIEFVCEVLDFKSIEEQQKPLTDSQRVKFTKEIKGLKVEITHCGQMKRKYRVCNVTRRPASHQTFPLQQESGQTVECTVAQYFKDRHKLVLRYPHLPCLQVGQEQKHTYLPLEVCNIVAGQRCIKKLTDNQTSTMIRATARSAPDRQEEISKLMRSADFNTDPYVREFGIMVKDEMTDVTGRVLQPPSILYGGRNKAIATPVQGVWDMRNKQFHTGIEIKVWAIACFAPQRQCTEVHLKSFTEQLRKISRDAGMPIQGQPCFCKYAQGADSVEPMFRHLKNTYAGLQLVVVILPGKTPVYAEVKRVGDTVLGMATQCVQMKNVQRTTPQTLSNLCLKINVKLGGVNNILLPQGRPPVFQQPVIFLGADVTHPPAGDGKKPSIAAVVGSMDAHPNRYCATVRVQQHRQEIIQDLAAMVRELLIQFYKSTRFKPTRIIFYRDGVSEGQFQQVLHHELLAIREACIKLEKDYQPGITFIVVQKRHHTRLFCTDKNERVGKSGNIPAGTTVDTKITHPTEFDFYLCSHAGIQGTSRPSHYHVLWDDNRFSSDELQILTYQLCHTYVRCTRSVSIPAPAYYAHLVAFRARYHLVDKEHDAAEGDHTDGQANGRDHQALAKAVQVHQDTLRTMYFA
Summary of the method: as §1

| Binder | binding signal [1] | binding signal [2] | binding signal [3] | binding signal [4] |
| --- | --- | --- | --- | --- |
| B1 | 0.347 fold enrichment over input | 0.125 fold enrichment over input | 0.419 fold enrichment over input |  |
| B2 | 0.354 fold enrichment over input | 0.148 fold enrichment over input | 0.531 fold enrichment over input |  |
| B3 | 0.436 fold enrichment over input | 0.171 fold enrichment over input | 0.548 fold enrichment over input |  |
| B4 | 0.395 fold enrichment over input | 0.141 fold enrichment over input | 0.547 fold enrichment over input |  |
| B5 | 0.433 fold enrichment over input | 0.201 fold enrichment over input | 0.541 fold enrichment over input | 0.152 fold enrichment over input |
| B6 | 0.468 fold enrichment over input | 0.195 fold enrichment over input | 0.588 fold enrichment over input | 0.135 fold enrichment over input |
| B7 | 0.348 fold enrichment over input | 0.147 fold enrichment over input | 0.471 fold enrichment over input |  |
| B8 | 0.377 fold enrichment over input | 0.137 fold enrichment over input | 0.463 fold enrichment over input |  |
| B9 | 0.391 fold enrichment over input | 0.155 fold enrichment over input | 0.524 fold enrichment over input |  |
| B10 | 0.357 fold enrichment over input | 0.128 fold enrichment over input | 0.449 fold enrichment over input |  |
| B11 | 0.425 fold enrichment over input | 0.161 fold enrichment over input | 0.581 fold enrichment over input |  |
| B12 | 0.352 fold enrichment over input | 0.132 fold enrichment over input | 0.47 fold enrichment over input |  |
| B13 | 0.349 fold enrichment over input |  | 0.475 fold enrichment over input |  |
| B14 | 0.362 fold enrichment over input | 0.136 fold enrichment over input | 0.536 fold enrichment over input |  |
| B15 | 0.337 fold enrichment over input | 0.123 fold enrichment over input | 0.449 fold enrichment over input |  |
| B16 | 0.369 fold enrichment over input | 0.149 fold enrichment over input | 0.584 fold enrichment over input |  |
| B17 | 0.345 fold enrichment over input | 0.138 fold enrichment over input | 0.498 fold enrichment over input |  |
| B18 | 0.335 fold enrichment over input |  | 0.422 fold enrichment over input |  |
| B19 | 0.408 fold enrichment over input | 0.144 fold enrichment over input | 0.544 fold enrichment over input |  |
| B20 | 0.469 fold enrichment over input | 0.206 fold enrichment over input | 0.606 fold enrichment over input | 0.182 fold enrichment over input |
| B21 | 0.347 fold enrichment over input | 0.134 fold enrichment over input | 0.37 fold enrichment over input |  |
| B22 | 0.348 fold enrichment over input | 0.135 fold enrichment over input | 0.496 fold enrichment over input |  |
| B23 | 0.412 fold enrichment over input | 0.179 fold enrichment over input | 0.471 fold enrichment over input | 0.256 fold enrichment over input |

— PMC12529666, “Dysregulation of AGO2-miRNA dynamics underlies the AGO2-associated Lessel–Kreienkamp syndrome”
